Most compounds without a hit are left out; they make up all but 1.1% or so of the library.
Tb PYK inh: qHTS of Trypanosoma Brucei Inhibitors | TbPYK enzyme, Kinase-Glo Plus ATP luminescence, 45 min | Potency, µM (titrated, usually from 76.8 µM), for the others: at the top dose activity, negative = inhibition, most hits filed as inhibitors | 410,000 tested, 0.12% active; note: % is set by controls: 0 for no effect and ±100 for the full control effect; nearly all actives have a fitted effect of over 50% in size
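Quantitative HTS: titrated library compounds versus trypanosomal pyruvate kinase in TEA buffer (pH 7.2) containing KCl, MgCl2, BSA and Tween-20. Reactions were initiated with ADP, 130 uM final. Kinase-Glo Plus luminescence was read after 45 min at RT.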
LmPK inh: qHTS Assay for Inhibitors of Leishmania Mexicana Pyruvate Kinase (LmPK); 290,000 tested, 0.37% active; Potency, µM (highest dose often 57.5 µM), without a hit: top-dose activity change, negative = inhibition, actives largely listed as inhibitors; purified LmPK, Kinase-Glo ATP luminescence, 1 h; AID 1721, 2009; note: % is set by controls: 0 for no effect and ±100 for the full control effect
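qHTS format; LmPK 0.1 nM; substrates PEP 0.5 mM and ADP 0.1 mM. One-hour room-temperature incubation, then coupled luciferase luminescence; 0.5 nM enzyme wells mark activation.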
RE007 growth inh: qHTS Assay for Inhibitors of the HIV-1 protein Vpr; Potency, µM (highest dose often 92.2 µM), for the others: at the top dose activity change, negative = less growth, hits mostly inhibitors; S. pombe RE007 Vpr strain, BacTiter-Glo ATP luminescence, 24 h; 360,000 tested, 0.21% active; active = well fitted falling curve with a large enough effect; inconclusive = small, poorly fitted or top-dose-only effect; inactive = no such curve, though single readings can be large or run the other way; note: % is set by controls: 0 for no effect and ±100 for the full control effect; nearly all actives have a fitted effect of over 50% in size
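Fission yeast strain RE007, carrying one chromosomally integrated HIV-1 vpr copy, was seeded at OD 0.01 in PMG+AL medium with 23 nL pinned compound. After 24 h at 30 °C and 99% humidity, viability was read by BacTiter-Glo luminescence.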
SARS PLP yeast: qHTS of Yeast-based Assay for SARS-CoV PLP. 330,000 tested, 0.19% active. AID 485353, 2010. S. cerevisiae expressing SARS-CoV PLpro, growth rescue. Potency, µM (series often up to 32.9 µM), without a hit: top-dose activity, positive = growth rescue, hits mostly activators; calls by dose curve; note: 0% is about no effect; nearly all actives have a fitted effect of over 55% in size
Giardia FBPA inh: qHTS Assay for Inhibitors of Fructose-1,6-bisphosphate Aldolase from Giardia Lamblia; 290,000 tested, 0.71% active; A8B2U2; AID 2451, 2010; purified Giardia FBPA; Potency, µM (highest dose often 59.6 µM), inactives show at the top dose activity, negative = inhibition, usual class: inhibitors; note: % is set by controls: 0 for no effect and ±100 for the full control effect; nearly all actives have a fitted effect of over 55% in size
Target sequence (A8B2U2 whole entry, looked up): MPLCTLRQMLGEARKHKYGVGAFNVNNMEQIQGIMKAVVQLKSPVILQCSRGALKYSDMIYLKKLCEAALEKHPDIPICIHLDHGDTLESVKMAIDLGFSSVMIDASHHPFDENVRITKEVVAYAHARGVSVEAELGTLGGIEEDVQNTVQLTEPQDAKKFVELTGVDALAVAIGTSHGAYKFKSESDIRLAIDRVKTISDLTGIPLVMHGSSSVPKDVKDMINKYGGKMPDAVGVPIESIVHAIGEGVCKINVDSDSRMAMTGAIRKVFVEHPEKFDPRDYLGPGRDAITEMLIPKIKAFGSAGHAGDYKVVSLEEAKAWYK
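40 nM FBPA preincubated 10 min at RT with compound (up to 57.5 uM final), then substrate plus GAPDH/TPI/NAD/arsenate coupling and diaphorase/resazurin added. Fluorescence read after 20 min at RT, 525/598 nm.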
* = called active by the depositor; [ ] = dose if it differs, or a comment. Unless noted, calls come from the whole dose curve; as a rule, active = well fitted curve in the direction sought with a large enough effect; inconclusive = small, poorly fitted or top-dose-only effect, or another doubt; inactive = no such curve, though single readings can be large; an effect the other way counts as inactive or inconclusive. Potency is the fitted concentration of half-maximal effect.

How did CO/N=C/C(c1ncc(C(F)(F)F)cc1Cl)S(=O)(=O)c1ccccc1 (stereo unspecified) do in these assays?
Tb PYK inh: 1%; LmPK inh: -5%; RE007 growth inh: -31%; SARS PLP yeast: -4%; Giardia FBPA inh: -7%

Results for COC1=C(c2ccccc2)C(=O)c2ccccc2C1=O ?
Tb PYK inh: -18%; LmPK inh: -5%; RE007 growth inh: inconclusive; SARS PLP yeast: -80%; Giardia FBPA inh: inconclusive

Results for CN(C)N1C(N)=C(C#N)C(c2cccs2)C2=C1CC(C)(C)CC2=O (stereo unspecified) ?
Tb PYK inh: 0%; LmPK inh: 0%; RE007 growth inh: 17%; SARS PLP yeast: -4%; Giardia FBPA inh: 18µM*

What do the screens show for `c1ccc(SSc2ccccn2)nc1`?
Tb PYK inh: inconclusive; RE007 growth inh: 45µM*

How did CCN(C(=S)Nc1cc(S(=O)(=O)N2CCOCC2)ccc1Cl)c1cccc2ccccc12 do in these assays?
Tb PYK inh: -9%; LmPK inh: -1%; RE007 growth inh: -6%; SARS PLP yeast: -5%; Giardia FBPA inh: 7.1µM*

How did C=CCN1C(=O)/C(=C/c2cccs2)C(=O)NC1=S do in these assays?
Tb PYK inh: 35µM*; LmPK inh: 8%; RE007 growth inh: inconclusive; SARS PLP yeast: 4%; Giardia FBPA inh: -26%

How did Cn1c2c(c(=O)n(C)c1=O)C(c1cccc(O)c1)CC(=O)N2 (stereo unspecified) do in these assays?
Tb PYK inh: -8%

What do the screens show for `CC1(C)CC(=O)c2c(oc3cc(O)c(O)cc23)C1`?
Tb PYK inh: -23%; LmPK inh: -15%; RE007 growth inh: -4%; SARS PLP yeast: -3%; Giardia FBPA inh: 3.2µM*

What do the screens show for `CC(=O)Oc1cccc(N2C(=O)C3C4C=CC(C4=C(C)C)C3C2=O)c1` (stereo unspecified)?
Tb PYK inh: -23%; LmPK inh: -1%; RE007 growth inh: 35µM*; SARS PLP yeast: -18%; Giardia FBPA inh: 2%

Results for Cc1cccc(NC(=O)c2onc3c2CCCC3)c1C ?
Tb PYK inh: -11%; LmPK inh: inconclusive; RE007 growth inh: 4µM*; SARS PLP yeast: -4%; Giardia FBPA inh: 1%

What do the screens show for `CC1CCCN(S(=O)(=O)c2ccc(C(=O)Nc3nnc(-c4ccccc4Cl)o3)cc2)C1` (stereo unspecified)?
Tb PYK inh: 0%; LmPK inh: 0%; RE007 growth inh: -1%; SARS PLP yeast: -15%; Giardia FBPA inh: inconclusive

What do the screens show for `Cc1cc(Cl)ccc1NNC(N)=S`?
Tb PYK inh: -6%; LmPK inh: 3%; RE007 growth inh: 16µM*; SARS PLP yeast: -19%; Giardia FBPA inh: inconclusive

How did COc1ccc(-c2nc3ccccc3c(=O)o2)cc1 do in these assays?
Tb PYK inh: 2%; LmPK inh: 18µM*; RE007 growth inh: inconclusive; SARS PLP yeast: -3%; Giardia FBPA inh: -20%

What do the screens show for `CCC(C(=O)Nc1nccs1)c1ccccc1` (stereo unspecified)?
Tb PYK inh: 0%; LmPK inh: -3%; RE007 growth inh: 4%; SARS PLP yeast: 3%; Giardia FBPA inh: 1%

How did Cc1ccc(C)c(Cn2c(=O)n(-c3ccccc3)c(=O)c3c4c(sc32)CCCC4)c1 do in these assays?
Tb PYK inh: -13%

How did CC1(C)CC(=O)C(N=Nc2cc(Cl)c(Cl)c(Cl)c2)=C(O)C1 do in these assays?
Tb PYK inh: -5%; LmPK inh: -1%; RE007 growth inh: -12%; SARS PLP yeast: -1%; Giardia FBPA inh: -10%

What do the screens show for `CCOc1ccc(S(=O)(=O)O)c2cccnc12`?
Tb PYK inh: -2%

What do the screens show for `O=C1OC2(c3ccccc31)c1cc(I)c(O)c(I)c1Oc1c2cc(I)c(O)c1I`?
Tb PYK inh: inconclusive; SARS PLP yeast: 1%; Giardia FBPA inh: 16µM*

Results for COc1ccccc1N1CCN(C(=O)CCNS(=O)(=O)c2ccc3c(c2)CCN3C(=O)C2CC2)CC1 ?
Tb PYK inh: 3%

How did O=C(O)c1cccc(N2C(=O)C=CC2=O)c1 do in these assays?
Tb PYK inh: inconclusive; RE007 growth inh: 0%

What do the screens show for `CCc1cccc(C)c1NC(=O)Cn1c(=O)n(-c2cccc(C)c2)c(=O)c2c1c1cc(C)ccc1n2C`?
Tb PYK inh: 3%

What do the screens show for `CC1CCN(S(=O)(=O)c2ccc(C(=O)Nc3nnc(-c4ccco4)o3)cc2)CC1`?
Tb PYK inh: -1%; LmPK inh: 5%; RE007 growth inh: 2%; SARS PLP yeast: -3%; Giardia FBPA inh: -29%

Results for COCCCNC(=O)Cn1c(=O)n(-c2ccc(C)c(C)c2)c(=O)c2c3c(sc21)CCCCC3 ?
Tb PYK inh: -3%

How did CC(C)CC(=O)NC1CC(=O)N(c2ccc3c(c2)OCCO3)C1 (stereo unspecified) do in these assays?
Tb PYK inh: -3%

Results for CC(=O)c1cc(-c2ccc(F)cc2)n(CCC(=O)Nc2nc3c(C)cccc3s2)c1C ?
Tb PYK inh: 7%[15.4 µM]

Results for CCOc1ccc(N=Nc2c(=O)[nH]n3c(=O)cc(C)[nH]c23)cc1 ?
Tb PYK inh: -12%; LmPK inh: 14µM*; RE007 growth inh: inconclusive; SARS PLP yeast: -13%; Giardia FBPA inh: -14%

Results for Nc1ccc(-c2nc3ccc(N)cc3s2)cc1 ?
Tb PYK inh: -9%; LmPK inh: 14µM*; RE007 growth inh: inconclusive; SARS PLP yeast: -2%; Giardia FBPA inh: 5%

How did Cc1ccc(NS(=O)(=O)c2ccc(Br)s2)nc1 do in these assays?
Tb PYK inh: -8%; LmPK inh: 0%; RE007 growth inh: 12%; SARS PLP yeast: 4%; Giardia FBPA inh: 7.9µM*

How did Cc1nnc(-c2ccccc2)c(=O)n1/N=C/c1c(O)ccc2ccccc12 do in these assays?
Tb PYK inh: 9%; LmPK inh: 0%; RE007 growth inh: 1%; SARS PLP yeast: 3.2µM*; Giardia FBPA inh: 6%

What do the screens show for `Cc1cc(=O)c2ccccc2n1Cc1ccccc1`?
Tb PYK inh: -1%; LmPK inh: 2%; RE007 growth inh: -14%; SARS PLP yeast: 1%; Giardia FBPA inh: -2%

What do the screens show for `COC(=O)[C@]12CCC(C)(C)C[C@@H]1[C@@H]1C(=O)C=C3[C@@]4(C)C=C(C#N)C(=O)C(C)(C)[C@@H]4CC[C@@]3(C)[C@]1(C)CC2`?
Tb PYK inh: 1%

How did COc1ccc(OC)c(/C=N/n2c(-c3n[nH]c4c3CCC4)n[nH]c2=S)c1 do in these assays?
Tb PYK inh: 3.5µM*; LmPK inh: -10%; RE007 growth inh: 3%; SARS PLP yeast: 0%; Giardia FBPA inh: -20%

What do the screens show for `CCc1ccc(-n2c(N3CCN(c4ccc(F)cc4)CC3)nc3ccccc3c2=O)cc1`?
Tb PYK inh: 4%

High-throughput results (PubChem)
